In PubChem BioAssay (NCATS):
Results filed as inconclusive are left out. A structure can be active in one record and inactive in another. Activity calls are given as the source filed them. The call rests on the fitted dose curve; in most records, active means well fitted curve in the direction sought with a large enough effect in the signal ratio, with a control signal flat (not every such curve was filed as active); inconclusive means small, poorly fitted or top-dose-only effect, or effect the other way, or a change in a side signal; inactive means no such curve, though single readings can be large or run the other way; the % refers to the signal ratio.

These compounds were tested against Androgen receptor (Homo sapiens) (UniProt P10275) (assay: qHTS assay for small molecule antagonists of androgen receptor signaling (AID 588516)). Conditions: AR-UAS-bla HEK293, beta-lactamase ratio, antagonist mode, 16 h; series mostly up to 76.8 µM; activity change, negative = inhibition: at the top concentration.
Androgen receptor (Homo sapiens), sequence (P10275 whole entry, looked up): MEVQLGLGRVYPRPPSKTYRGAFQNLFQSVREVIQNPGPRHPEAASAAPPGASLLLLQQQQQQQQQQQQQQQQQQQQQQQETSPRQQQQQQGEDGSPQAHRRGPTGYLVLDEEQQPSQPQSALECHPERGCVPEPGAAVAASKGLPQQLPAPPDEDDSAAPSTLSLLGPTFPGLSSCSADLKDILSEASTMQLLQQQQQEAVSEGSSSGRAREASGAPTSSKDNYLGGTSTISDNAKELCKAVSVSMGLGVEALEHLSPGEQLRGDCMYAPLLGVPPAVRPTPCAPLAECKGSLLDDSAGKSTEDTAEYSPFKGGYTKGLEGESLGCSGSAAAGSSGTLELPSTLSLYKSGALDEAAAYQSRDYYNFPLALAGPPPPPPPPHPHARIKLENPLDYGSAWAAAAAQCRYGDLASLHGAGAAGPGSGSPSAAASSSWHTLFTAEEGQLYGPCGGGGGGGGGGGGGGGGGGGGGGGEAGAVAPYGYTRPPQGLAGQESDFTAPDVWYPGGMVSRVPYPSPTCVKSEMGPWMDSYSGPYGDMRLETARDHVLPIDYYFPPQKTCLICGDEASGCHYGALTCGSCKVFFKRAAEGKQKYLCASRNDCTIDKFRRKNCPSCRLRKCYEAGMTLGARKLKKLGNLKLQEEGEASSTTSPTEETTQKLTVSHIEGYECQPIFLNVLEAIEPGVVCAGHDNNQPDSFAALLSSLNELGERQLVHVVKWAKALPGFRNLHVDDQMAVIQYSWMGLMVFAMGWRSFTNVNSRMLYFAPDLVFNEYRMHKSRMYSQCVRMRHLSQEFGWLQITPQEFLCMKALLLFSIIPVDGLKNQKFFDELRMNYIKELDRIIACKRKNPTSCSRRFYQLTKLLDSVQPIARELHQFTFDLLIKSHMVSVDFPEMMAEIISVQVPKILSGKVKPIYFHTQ
From the text: NIH Chemical Genomics Center [NCGC] U.S. Environmental Protection Agency [EPA] National Institutes of Environmental Health Sciences [NIEHS] National Toxicology Program [NTP] NCGC Assay Overview Androgen receptor (AR), located at chromosome Xq11-12, is an important member of nuclear hormone receptors. AR signaling plays a critical role in AR-dependent prostate cancer and other androgen related diseases. Considerable attention has been given in the past decades to the possibility of some of environmental chemicals which may contribute the endocrine disruption. Therefore, it is important to understand the effect of environmental chemicals in AR signaling pathway.
NCGC Assay Protocol Summary Using a beta-lactamase reporter-gene under control of the AR response element, a cell-based assay [GeneBLAzer AR-UAS-bla-GripTite assay developed by Invitrogen] was used to measure AR ligands signaling. AR-UAS-bla-GripTite HEK 293 cells were used with assay medium containing 10% dialyzed FBS, 0.1 mM NEAA and 1 mM sodium pyruvate. The assay was performed in clear bottom black Greiner 1536-well plates. Library compounds were measured for their ability to inhibit the reporter gene activity. Compounds were screened in a titration series in 1536-well format. The fluorescence intensity (405 nm excitation, 460/530 nm emission) was measured using an EnVision plate reader. Data was normalized relative to R1881 (10nM, 100%), and DMSO only wells (basal, 0%). Concentration-response titration points for each compound were fitted to the Hill equation yielding concentrations of half-maximal inhibition (IC50) and maximal response (efficacy) values. qHTS protocol for AR beta-lactamase assay in antagonist mode [Step] [Parameter] [Value] [Description] 1. Reagent; 5 uL; 2000 cells/well 2. Incubation; 37 C for 5 hrs 3. Compounds; 23 nL; 0.59 nM to 92 uM 4. Controls (Cyp Ac, AR antagonist); 23 nL, dose response, 1:3 dilutions with duplicates 5. Agonist (Stimulator); 1uL; R1881 at 10nM (final) concentration 6. Incubation; 37 C for 16 hrs 7. Detection reagent; 1 uL of CCF4-dye 8. Incubation; RT for 2 hrs 9. Detection; Fluorescence; Envision plate reader
On the % scale 0 is the no-effect control and ±100 the full control effect.

| SMILES | activity change, negative = inhibition | Potency |
| --- | --- | --- |
| CCC(C)(C)c1cc(-n2nc3ccccc3n2)c(O)c(C(C)(C)CC)c1 | -18.4% (inactive) |  |
| CCCOc1nn(C(=O)NS(=O)(=O)c2ccccc2C(=O)OC)c(=O)n1C | -1.54% (inactive) |  |
| CNC(=O)Oc1cccc2c1OC(C)(C)C2O (stereo not given) | 13.1% (inactive) |  |
| COCc1cnc(C2=NC(C)(C(C)C)C(=O)N2)c(C(=O)O)c1 (stereo not given) | -2.8% (inactive) |  |
| CC1(C)[C@H](C(=O)O[C@H](C#N)c2cccc(Oc3ccccc3)c2)[C@@H]1C=C(Br)Br | -15.3% (inactive) |  |
| CC(C)N(C(=O)CCl)c1ccccc1 |  | 39.8 µM (active) |
| C[N+]1(C)CCCCC1 | -19.6% (inactive) |  |
| Cc1cc(C)nc(NC(=O)NS(=O)(=O)c2ccccc2C(=O)OC2COC2)n1 | 3.57% (inactive) |  |
| N#CC(Cl)Cl | -12% (inactive) |  |
| ClC1=C(Cl)[C@@]2(Cl)[C@H]3C[C@@H](Cl)[C@H](Cl)[C@H]3[C@@]1(Cl)C2(Cl)Cl | -0.774% (inactive) |  |
| COP(=O)(OC)SCn1c(=O)oc2cc(Cl)cnc21 | -8.71% (inactive) |  |
| CCOP(=S)(OCC)Oc1ncn(-c2ccccc2)n1 | -12.5% (inactive) |  |
| CCOP(=O)(SC(C)CC)SC(C)CC (stereo not given) | 2.53% (inactive) |  |
| COc1cc(OC)nc(NC(=O)NS(=O)(=O)c2ncccc2C(F)(F)F)n1 | -3.96% (inactive) |  |
| O=C1C2(Cl)C3(Cl)C4(Cl)C(Cl)(Cl)C5(Cl)C3(Cl)C1(Cl)C5(Cl)C24Cl (stereo not given) |  | 44.7 µM (active) and inactive |
| CS/C(C)=N/OC(=O)N(C)SN(C)C(=O)O/N=C(\C)SC | -7.33% (inactive) |  |
| [Ga]#[As] | -0.912% (inactive) |  |
| CC1(C)CN=C(NN=C(/C=C/c2ccc(C(F)(F)F)cc2)/C=C/c2ccc(C(F)(F)F)cc2)NC1 |  | 35.5 µM (active) |
| Oc1c(Br)c(Br)c(Br)c(Br)c1Br | 14.2% (inactive) |  |
| O=C1NCCN1Cc1ccc(Cl)nc1 | 17.3% (inactive) |  |

| SMILES | activity change, negative = inhibition | Potency |
| --- | --- | --- |
| CCOP(=O)(NC(C)C)Oc1ccc(S(C)=O)c(C)c1 (stereo not given) | -12.7% (inactive) |  |
| O=[N+]([O-])C(Br)Br | 12.2% (inactive) |  |
| Cc1nn(-c2cc(NS(C)(=O)=O)c(Cl)cc2Cl)c(=O)n1C(F)F | 0.476% (inactive) |  |
| N#CCNC(=O)c1cnccc1C(F)(F)F | -16.6% (inactive) |  |
| CCNc1nc(NC(C)C)nc(SC)n1 | -10.7% (inactive) |  |
| C#CCN1C(=O)COc2cc(F)c(N3C(=O)C4=C(CCCC4)C3=O)cc21 | -3.2% (inactive) |  |
| CCOP(=O)(OCC)SCSP(=S)(OCC)OCC | 13.5% (inactive) |  |
| Cc1cnc(C2=NC(C)(C(C)C)C(=O)N2)c(C(=O)O)c1 (stereo not given) | -6.05% (inactive) |  |
| CCOP(=O)(OCC)SCSC(C)(C)C | -0.8% (inactive) |  |
| CCOP(N)(=O)Oc1ccc(SC)c(C)c1 (stereo not given) | -2.2% (inactive) |  |
| O=C(NC(=O)c1c(F)cccc1F)Nc1cc(Cl)c(OC(F)(F)C(F)C(F)(F)F)c(Cl)c1F (stereo not given) | -14.4% (inactive) |  |
| CC(C)(C)N(NC(=O)c1ccc(Cl)cc1)C(=O)c1ccccc1 | -19.3% (inactive) |  |
| CCOP(=O)(OCC)Oc1ccc2c(C)c(Cl)c(=O)oc2c1 | -22.4% (inactive) |  |
| CCC[CH2][Sn](=[O])[CH2]CCC | -7.41% (inactive) |  |
| O=C(Nc1ccccc1)Nc1ccnc(Cl)c1 | 0.643% (inactive) |  |
| CNC(=O)Oc1cc(C)c(SC)c(C)c1 | 9.79% (inactive) |  |
| Nc1cccc(Cl)c1Cl | -1.53% (inactive) |  |
| CC1(C)CC/C(=C\c2ccc(Cl)cc2)C1(O)Cn1cncn1 (stereo not given) | -52.8% (inactive) |  |
| O=[As](O)(O)O | 10.5% (inactive) |  |
| CCSCCSP(=O)(OC)OC | 8.26% (inactive) |  |
